Assay results published in PubChem BioAssay (EPA / NIEHS).
Records with an inconclusive call do not appear. Active and inactive are the calls of the source. How the source made its calls: active means hit-call score of the fitted dose curve at least 0.9, where 1 is the maximum; inconclusive means response in the unintended direction; inactive means score below 0.9.

molecular target: human Vascular Endothelial Growth Factor Receptor 2 (VEGFR2), KDR (gene 3791) (UniProt P35968); experiment: NVS_ENZ_hVEGFR2: NovaScreen (NVS) Enzymatic Assay for human Vascular Endothelial Growth Factor Receptor 2 (VEGFR2) (AID 2283230)
Sequence (P35968 whole entry, looked up): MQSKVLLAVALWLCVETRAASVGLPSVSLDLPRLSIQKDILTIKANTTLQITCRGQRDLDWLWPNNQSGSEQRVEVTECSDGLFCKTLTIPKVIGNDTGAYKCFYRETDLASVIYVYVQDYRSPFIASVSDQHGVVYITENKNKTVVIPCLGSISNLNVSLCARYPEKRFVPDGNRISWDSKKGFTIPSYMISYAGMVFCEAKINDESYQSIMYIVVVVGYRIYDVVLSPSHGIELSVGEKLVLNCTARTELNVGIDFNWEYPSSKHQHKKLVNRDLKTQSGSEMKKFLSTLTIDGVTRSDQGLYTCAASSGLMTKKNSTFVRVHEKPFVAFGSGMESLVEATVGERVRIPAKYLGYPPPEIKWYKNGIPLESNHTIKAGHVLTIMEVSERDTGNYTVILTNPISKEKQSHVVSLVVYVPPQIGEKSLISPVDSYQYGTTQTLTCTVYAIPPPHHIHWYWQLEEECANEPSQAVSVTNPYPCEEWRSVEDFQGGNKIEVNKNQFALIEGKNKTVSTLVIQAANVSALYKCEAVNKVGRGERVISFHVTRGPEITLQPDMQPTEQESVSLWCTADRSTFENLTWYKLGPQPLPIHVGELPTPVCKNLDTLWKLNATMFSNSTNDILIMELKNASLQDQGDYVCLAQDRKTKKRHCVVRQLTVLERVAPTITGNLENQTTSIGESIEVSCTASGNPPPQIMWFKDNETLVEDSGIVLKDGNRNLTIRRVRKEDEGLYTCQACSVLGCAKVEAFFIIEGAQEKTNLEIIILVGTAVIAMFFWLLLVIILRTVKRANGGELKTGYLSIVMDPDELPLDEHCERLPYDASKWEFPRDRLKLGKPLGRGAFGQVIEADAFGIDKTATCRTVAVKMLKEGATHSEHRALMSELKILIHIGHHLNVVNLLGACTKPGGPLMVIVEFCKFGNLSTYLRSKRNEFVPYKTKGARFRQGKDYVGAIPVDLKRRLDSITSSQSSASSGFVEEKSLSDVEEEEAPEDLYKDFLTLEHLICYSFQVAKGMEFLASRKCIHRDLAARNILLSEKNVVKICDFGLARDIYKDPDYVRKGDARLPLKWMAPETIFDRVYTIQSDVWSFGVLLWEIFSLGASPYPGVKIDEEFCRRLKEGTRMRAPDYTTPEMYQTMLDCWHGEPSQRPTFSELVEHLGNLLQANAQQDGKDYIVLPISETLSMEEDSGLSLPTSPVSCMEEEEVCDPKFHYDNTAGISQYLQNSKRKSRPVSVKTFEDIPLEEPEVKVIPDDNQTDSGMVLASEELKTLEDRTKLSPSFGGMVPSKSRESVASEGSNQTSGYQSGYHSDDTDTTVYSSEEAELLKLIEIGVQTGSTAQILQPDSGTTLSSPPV
Procedure: NVS_ENZ_hVEGFR2 is a biochemical, single-readout assay that uses extracted gene-proteins in a cell-free assay. Measurements were taken 1 hour after chemical dosing in a 384-well plate.NVS_ENZ_hVEGFR2 is one of one assay component(s) measured or calculated from the NVS_ENZ_hVEGFR2 assay. It is designed to make measurements of enzyme activity, a form of enzyme reporter, as detected with fluorescence intensity signals by Fluorescence and electrophoretic mobility shift technology.Data from the assay component NVS_ENZ_hVEGFR2 was analyzed into 1 assay endpoint. This assay endpoint, NVS_ENZ_hVEGFR2, was analyzed in the positive analysis fitting direction relative to DMSO as the negative control and baseline of activity. Using a type of enzyme reporter, loss-of-signal activity can be used to understand changes in the enzymatic activity as they relate to the gene KDR. Furthermore, this assay endpoint can be referred to as a primary readout, because this assay has produced multiple assay endpoints where this one serves a enzymatic activity function. To generalize the intended target to other relatable targets, this assay endpoint is annotated to the kinase intended target family, where the subfamily is receptor tyrosine kinase.
Binding assays used specific radioligands (tritiated, iodinated) with non-radioactive competitive displacement ligands in agonist or antagonist protocols (as indicated) and various reference compounds and inhibitors to titrate specific binding to receptors and transporters. Most enzyme assays (CYPs, kinases, phosphatases, proteases, HDACs) used recombinant protein and specific substrates (fluorescence mostly, some colorimetric and radioactive) and inhibitors, followed by a biochemical separation of substrate and product. All assays for the biochemical HTS were initially run in duplicate at a single concentration (10 uM for CYP450 assays and 25 uM for all others). Assay-chemical combinations meeting a pre-defined threshold (e.g., 30% inhibition and other criteria defined below) were then run in singleton concentration-response format with maximum concentration of 20 uM for CYPs and 50 uM for all others. Each assay was run with positive and negative controls, and concurrent controls on every plate. The follow-up (secondary) screen tested active chemical-pairs in concentration series, as well as a few additional assays not tested in the primary screen, some selected negative inactives, and several cases re-run in the concentration series for confirmatory purposes.

SMILES	outcome
COC(=O)Nc1nc2ccccc2[nH]1	inactive
CCN(CC)N=O	inactive
Clc1ccc(C(c2ccc(Cl)cc2)C(Cl)(Cl)Cl)cc1	inactive
CCNS(=O)(=O)C(F)(F)C(F)(F)C(F)(F)C(F)(F)C(F)(F)C(F)(F)C(F)(F)C(F)(F)F	inactive
Clc1ccc(Cl)c(Cl)c1	inactive
c1ccc(NNc2ccccc2)cc1	inactive
COc1cc(C=O)cc2c1[C@H](COC(N)=O)[C@]1(OC(C)=O)ON2C[C@H]2[C@@H]1N2C(C)=O	inactive
ClC1=C(Cl)[C@]2(Cl)[C@H]3[C@H]([C@@H]4C=C[C@H]3C4)[C@@]1(Cl)C2(Cl)Cl	inactive
CNC(=O)Oc1cccc2c1OC(C)(C)C2	inactive
Clc1ccc(C(c2ccc(Cl)cc2)C(Cl)Cl)cc1	inactive
CC(C)(OOC(C)(C)c1ccccc1)c1ccccc1	inactive
